Assay results published in PubChem BioAssay (NCI).
The panel holds about 83,000 compounds, 20% with a hit somewhere; the sample as a whole holds those more often.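 Assay: single dose, 48 h. Readout: percent growth (0 = no net growth; negative = cell death). Active: <10.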 Unmarked numbers belong to inactive results. The source made the active and inactive calls.

Assays:
Experiment in all cases: NCI-60 one-dose screen, 48 h (100 = growth as untreated, 0 = no growth, -100 = all killed)
NCI-H23 lung = conditions: 10 µM unless noted
NCI-H226 lung = conditions: 10 µM unless noted
NCI-H322M lung = conditions: 10 µM unless noted
HOP-62 NSCLC = conditions: 10 µM unless noted
NCI-H460 lung = conditions: 10 µM unless noted
HOP-92 NSCLC = conditions: 10 µM unless noted
NCI-H522 lung = conditions: 10 µM
786-0 renal = conditions: 10 µM unless noted
COLO 205 colon = conditions: 10 µM unless noted
DU-145 prostate = conditions: 10 µM unless noted
K-562 leukemia = conditions: 10 µM unless noted
MALME-3M melanoma = conditions: 10 µM unless noted
MDA-MB-231 breast = conditions: 10 µM unless noted
RXF 393 renal = conditions: 10 µM unless noted
SF-268 CNS = conditions: 10 µM unless noted
SF-295 CNS = conditions: 10 µM unless noted
SF-539 CNS = conditions: 10 µM unless noted
UACC-257 melanoma = conditions: 10 µM unless noted
M14 melanoma = conditions: 10 µM unless noted

SMILES	growth (NCI-H23 lung)	growth (NCI-H226 lung)	growth (NCI-H322M lung)	growth (HOP-62 NSCLC)	growth (NCI-H460 lung)	growth (HOP-92 NSCLC)	growth (NCI-H522 lung)	growth (786-0 renal)	growth (COLO 205 colon)	growth (DU-145 prostate)	growth (K-562 leukemia)	growth (MALME-3M melanoma)	growth (MDA-MB-231 breast)	growth (RXF 393 renal)	growth (SF-268 CNS)	growth (SF-295 CNS)	growth (SF-539 CNS)	growth (UACC-257 melanoma)	growth (M14 melanoma)
CCC(C)C1NC(=O)C(CCNCS(=O)(=O)O)NC(=O)C(NC(=O)C(CCNCS(=O)(=O)O)NC(=O)C(NC(=O)C(CCNCS(=O)(=O)O)NC(=O)CCCCC(C)C)C(C)O)CCNC(=O)C(C(C)O)NC(=O)C(CCNCS(=O)(=O)O)NC(=O)C(CCNCS(=O)(=O)O)NC(=O)C(C(C)CC)NC1=O (stereo unspecified)	66.6%	77%	70.3%	46.8%	48.8%	95.8%	10.5%	93.1%	1.57% (active)	117%	20.2%	48.9%	51.9%	47.4%	72.9%	86.6%	27.3%	84.3%	34.7%
COc1cc(/C=C2\CN(C)CC3=C2Nc2nc(SC)[nH]c(=O)c2C3c2cc(OC)c(OC)c(OC)c2)cc(OC)c1OC (stereo unspecified)	49.4%	72.1%	86.7%	69.8%	10.1%	82.7%	37.8%	67.4%	31.2%	7.76% (active)	8.74% (active)	81.2%	37.6%	69.7%	37.4%	63.8%	34.8%	53.9%	24.3%
C/C=C(/C(=C/C)c1ccc(O)cc1)c1ccc(O)cc1	48%	69.9%	27.4%	36%	20.2%	58.5%	55.3%	39.3%	73.9%	28.2%	22.8%	23.1%	49.1%	8.39% (active)	45.6%	12%	-3.67% (active)	53.9%	15.4%
OCCN1CCN(CCCN2c3ccccc3Sc3ccc(C(F)(F)F)cc32)CC1	65.5%	82.7%	65%	45.9%	6.79% (active)	6.66% (active)	19.5%	38.7%	-81.9% (active)	58.8%	-55.8% (active)	-66.6% (active)	40.8%	28.2%	41%	-43% (active)	33.4%	–	–
N#Cc1c(-c2ccc(F)cc2)n2c(nc1=O)SC(=O)C2=O	98.6%	87.2%	104%	120%	101%	96.6%	103%	100%	134%	124%	108%	90.8%	114%	96.5%	93.4%	103%	115%	85.8%	105%
NS(=O)(=O)c1cc2c(cc1Cl)NC=NS2(=O)=O	109%	99%	98.5%	98.5%	110%	106%	91.4%	98.9%	110%	111%	120%	103%	113%	121%	109%	104%	103%	104%	–
O=CN1N=C(c2ccc(Nc3ccnc4cc(Cl)ccc34)cc2)CC1c1ccc(Cl)cc1 (stereo unspecified)	39.2%	52.6%	44.1%	33.8%	6.99% (active)	49.5%	26.9%	27.9%	12.1%	10%	9.53% (active)	34.5%	31.2%	17.5%	34.9%	-1.08% (active)	-0.113% (active)	77.7%	39.3%
N#Cc1ncc(-c2ccc(C(F)(F)F)cc2)c(NC2CCCCCC2)n1	29.9%	35.1%	78.2%	43.9%	29.8%	-22.6% (active)	-4.74% (active)	37.9%	7.19% (active)	60.5%	13.6%	-49.2% (active)	56.3%	36.6%	39.3%	-29.5% (active)	74.4%	–	–
CC(C)Sc1nc(-c2ccc(Br)cc2)c(C#N)c(N2CCCCC2)n1	110%	100%	93.7%	115%	104%	105%	99.3%	82.7%	135%	109%	116%	94.1%	90.9%	110%	103%	96.7%	104%	109%	104%
CCSc1nc(-c2ccco2)n2nc(-c3ccco3)cc2n1	93.5%	90.7%	117%	100%	92.1%	89.6%	101%	111%	114%	118%	116%	116%	88.1%	101%	113%	101%	100%	102%	121%
C#C[C@]1(O)CCC2C3CCc4cc(O)ccc4C3CC[C@@]21C (stereo partly specified)	62.4%	81.3%	81.4%	35.4%	17.5%	75.3%	10.6%	44.3%	41.1%	60.8%	12.7%	43%	66.7%	51.5%	47.7%	22.6%	21%	75.2%	20.4%
O=C(c1ccccc1)c1ccc(Oc2ccc([N+](=O)[O-])cc2[N+](=O)[O-])cc1	86.2%	48.4%	109%	99.1%	103%	52.9%	-26.6% (active)	71.9%	84%	95.9%	11.9%	70.2%	89.5%	81.1%	87.8%	91.2%	55.3%	71%	53.8%
CCOc1nc(-c2ccco2)n2nc(-c3ccco3)cc2n1	107%	92.4%	116%	118%	102%	92%	99.1%	103%	131%	118%	114%	122%	98%	98.4%	106%	98.3%	89.6%	116%	132%
Cc1onc(-c2ccccc2Cl)c1C(=O)N[C@@H]1C(=O)N2[C@@H]1SC(C)(C)[C@@H]2C(=O)O	112%	99.2%	104%	97.1%	112%	110%	96.1%	99%	109%	123%	91.6%	94.2%	113%	115%	110%	104%	112%	108%	98.2%
COc1cc(OC)c2c(c1Cl)O[C@]1(C2=O)C(OCc2ccccc2)=CC(=O)C[C@H]1C	20.9%	45.8%	36.4%	5.17% (active)	6.23% (active)	-16.7% (active)	-24.7% (active)	37.8%	-32.6% (active)	14.7%	2.98% (active)	-42.4% (active)	12.9%	0.23% (active)	21.3%	-58% (active)	-16.4% (active)	–	–
CCSc1nc(Nc2ccc(S(=O)(=O)Nc3ccon3)cc2)c(C#N)c(-c2cccc(Br)c2)n1	101%	77.2%	74.3%	93.9%	106%	90.2%	87.3%	94.8%	117%	112%	77.9%	105%	97%	94.7%	99.3%	82%	82.2%	115%	104%
COc1cccc2c1C(=O)c1c(O)c3c(c(O)c1C2=O)C[C@@](O)(C(C)=O)C[C@@H]3O[C@H]1C[C@H](N)[C@H](O)[C@H](C)O1	-67.3% (active)	-33.1% (active)	-19.9% (active)	-50.2% (active)	-3.01% (active)	-28% (active)	-89.3% (active)	-9.97% (active)	-85.8% (active)	1.62% (active)	-4.44% (active)	-70.7% (active)	-14.6% (active)	-65.1% (active)	-43.8% (active)	-30.8% (active)	-43.1% (active)	-47.3% (active)	-86.5% (active)
